For 17 compounds, Potency and activity, negative = cell killing results are on record in PubChem BioAssay (NCATS).

In one assay the test system is MKL-1. Kind of assay: qHTS assay to identify novel small-molecules to repurpose for Merkel cell carcinoma treatment (AID 1296009). Further: nearly all actives have a fitted effect of over 60% in size. Particulars: MCC and control cell lines, CellTiter-Glo viability, 72 h; series mostly up to 46 µM. The procedure, abridged:
(§1)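 Viability readout: ATP luminescence (CellTiter-Glo) after 72 hr drug exposure at 37 degree celsius. Dose-response format was 8 points for NPC and 11 points for MIPE; data normalized to in-plate controls.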
In general terms: In qHTS, concentration-response curves come from the screen itself.

The next assay deals with UISO. The assay is described as above. Particulars: MCC and control cell lines, CellTiter-Glo viability, 72 h; series mostly up to 46 µM. In a few lines: as §1
For another assay, the system named is WaGa. The description is as above. Particulars: MCC and control cell lines, CellTiter-Glo viability, 72 h; series mostly up to 46 µM. In a few lines: as §1
On the technique in general: Cellular ATP, detected with luciferase, serves as a proxy for viable cell number.

A short description of assay [1]: Drug repurposing screens with cells derived from glioblastoma tumor samples (AID 1345199). Further: nearly all actives have a fitted effect of over 40% in size. As to conditions: GBM patient neurospheres viability, ATP luminescence, 48 h. The procedure, abridged: (§2)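 Primary testing used CD133+ neurospheres from four GBM patients, seven concentrations, 48 h exposure and ATP-based viability; confirmation added three slower-growing patient lines.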

A further assay relates to astro. The description is as above. As to conditions: viability, ATP luminescence, 48 h; series mostly up to 45.9 µM. The procedure, abridged:
as §2

In another assay the test system is NIH3T3. The assay is described as follows: qHTS assay to identify novel small-molecules to repurpose for Merkel cell carcinoma treatment (AID 1296009). Further: nearly all actives have a fitted effect of over 60% in size. As to conditions: MCC and control cell lines, CellTiter-Glo viability, 72 h; series mostly up to 44.8 µM. The procedure, abridged:
as §1

Another assay concerns C33A. Kind of assay: Primary qHTS to identify gynecologic anti-cancer compounds using libraries of approved drugs and bioactive compounds (AID 1345084). Further: nearly all actives have a fitted effect of over 55% in size. Particulars: Gynecologic cancer cell panel viability, ATPlite luminescence, 48 h; series mostly up to 57.5 µM. The procedure, abridged:
(§3)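 Cells, 1,000 per well, plated 16 h, then exposed 48 h at 37 C to compounds. Viability by ATPlite luminescence after 15 min at room temperature.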

A further assay concerns CAOV3. The description is as above. Particulars: Gynecologic cancer cell panel viability, ATPlite luminescence, 48 h; series mostly up to 57.5 µM. In a few lines:
as §3

The next assay has as its system CASKI. Described as above. Particulars: Gynecologic cancer cell panel viability, ATPlite luminescence, 48 h; series mostly up to 57.5 µM. The procedure, abridged:
as §3

For the next assay, the system named is Es-2. Described as above. As to conditions: Gynecologic cancer cell panel viability, ATPlite luminescence, 48 h; series mostly up to 57.5 µM. The procedure, abridged:
as §3

The subject of a further assay is HeLa. Described as above. Particulars: Gynecologic cancer cell panel viability, ATPlite luminescence, 48 h; series mostly up to 57.5 µM. In a few lines: as §3
A further assay deals with Hek293T. The assay is described as above. Particulars: Gynecologic cancer cell panel viability, ATPlite luminescence, 48 h, control line for the selectivity index; series mostly up to 57.5 µM. In a few lines: as §3
The next assay has as its system OV90. The assay is described as above. As to conditions: Gynecologic cancer cell panel viability, ATPlite luminescence, 48 h; series mostly up to 57.5 µM. The procedure, abridged:
as §3

A further assay relates to PA-1. The description is as above. As to conditions: Gynecologic cancer cell panel viability, ATPlite luminescence, 48 h; series mostly up to 57.5 µM. In a few lines: as §3
The next assay relates to SKOV3. The description is as above. Particulars: Gynecologic cancer cell panel viability, ATPlite luminescence, 48 h; series mostly up to 57.5 µM. In a few lines:
as §3

A further assay has as its system Tov-21-G. The assay is described as above. As to conditions: Gynecologic cancer cell panel viability, ATPlite luminescence, 48 h; series mostly up to 57.5 µM. The procedure, abridged:
as §3

Another assay relates to Tov112D. The description is as above. As to conditions: Gynecologic cancer cell panel viability, ATPlite luminescence, 48 h; series mostly up to 57.5 µM. In a few lines:
as §3

The test system of another assay is JEG-3. The description is as above. As to conditions: Gynecologic cancer cell panel viability, ATPlite luminescence, 48 h; series mostly up to 57.5 µM. The procedure, abridged:
as §3

A further assay relates to MKL-2. Kind of assay: qHTS assay to identify novel small-molecules to repurpose for Merkel cell carcinoma treatment (AID 1296009). Further: nearly all actives have a fitted effect of over 60% in size. Particulars: MCC and control cell lines, CellTiter-Glo viability, 72 h; series mostly up to 46 µM. The procedure, abridged: as §1
The mark [2] stands for this setting: at 45.9 µM (top of the series), tumour line B.
Where [3] appears, read: at 46.1 µM (top of the series), tumour line C.
The mark [4] stands for this setting: at 45.9 µM (top of the series), tumour line D.

The structures appear in SMILES notation. Records with an inconclusive call do not appear. A number with no mark means an inactive call. Calls of active or inactive are those of the source. The call rests on the fitted dose curve; in most records, active means well fitted curve in the direction sought with a large enough effect; inconclusive means small, poorly fitted or top-dose-only effect, or another doubt; inactive means no such curve, though single readings can be large; an effect the other way counts as inactive or inconclusive.
On the % scale 0 is the no-effect control and ±100 the full control effect; potency means the concentration at half of the fitted maximal effect.

Turning to `CCC(=O)OCC(=O)[C@@]1(OC(=O)CC)[C@@H](C)C[C@@H]2[C@H]3CCC4=CC(=O)C=C[C@]4(C)[C@@]3(F)[C@@H](O)C[C@@]21C`, the Potency entry in the assay with MKL-1, with UISO, in the assay with WaGa and with astro was “inactive” in each case. In addition, the activity, negative = cell killing in [1] (setting [2]) was -4.93%; in assay [1] (setting [3]), 2.82%. The Potency in [1] (tumour line A) was 11.2 µM (active).

Regarding `CN[C@@H]1[C@@H](O)[C@@H](O[C@@H]2[C@@H](O)[C@H](O[C@H]3O[C@H](CN)[C@@H](O)[C@H](O)[C@@H]3O)[C@@H](N)C[C@@H]2NC(=O)[C@@H](O)CN)OC[C@]1(C)O`, the Potency result with MKL-1, with NIH3T3, in the assay with UISO and with WaGa was “inactive” throughout.

For the compound `CN(C(Cc1ccc(OS(=O)(=O)c2cccc3cnccc23)cc1)C(=O)N1CCN(c2ccccc2)CC1)S(=O)(=O)c1cccc2cnccc12` (stereo not drawn), the Potency entry with MKL-1 is “inactive”. Besides, the Potency in the assay with UISO is 7.43 µM (active).

As to `FC(F)(F)c1ccc(C=Cc2nc(COc3ccc(CCCCn4ccnn4)cc3)co2)cc1`, the figures for the Potency with MKL-1, in the assay with UISO and with WaGa were 0.0235 µM (active), 0.0264 µM (active) and 0.0047 µM (active), respectively.

Turning to `N#Cc1c(N(CC(=O)O)CC(=O)O)sc(C(=O)O)c1CC(=O)O`, the Potency result in the assay with MKL-1, in the assay on UISO, with WaGa and with astro was “inactive” each time. Also, the activity, negative = cell killing was -0.252% in assay [1] (setting [2]); 0.729% in assay [1] (setting [4]); -24.3% in [1] (at 46 µM (top of the series), tumour line A); 4.23% in assay [1] (setting [3]).

Consider `CC1C(=O)OC2C(O)C34C5CC(C(C)(C)C)C36C(OC(=O)C6O)OC4(C(=O)O5)C12O` (stereo not drawn), for which the Potency result in the assay on MKL-1 and in the assay with UISO was “inactive” in each case.

As to `Nc1[nH]nc2nnc(-c3c(-c4ccccc4)nn4ccccc34)cc12`, the Potency result with MKL-1, in the assay with NIH3T3, in the assay with UISO, in the assay with C33A, with CAOV3 and in the assay on CASKI was “inactive” in each case. In addition, the Potency entry in the assay with Es-2, in the assay on HeLa, with Hek293T, in the assay with OV90, in the assay on PA-1 and in the assay on SKOV3 was “inactive” in each case. Also, the Potency entry in the assay on Tov-21-G and in the assay on Tov112D was “inactive” throughout. Also, the Potency in the assay on WaGa is 1.05 µM (active).

In the case of `O=C(CC12CC3CC(CC(C3)C1)C2)Nc1cccc2nc(NCCNCCO)ccc12`, the Potency result in the assay with MKL-1, with NIH3T3, in the assay on UISO, in the assay with WaGa, in the assay on C33A and in the assay on CASKI was “inactive” each time. Also, the Potency result in the assay with Es-2, in the assay with HeLa, with Hek293T, with JEG-3, with OV90 and with PA-1 was “inactive” in each case. The Potency entry in the assay with SKOV3, with Tov-21-G and with Tov112D was “inactive” in each case.

Turning to `O=C1NC(=O)C(=Cc2ccc(-c3ccc(F)cc3O)o2)S1`, the Potency result with MKL-1 and in the assay on UISO was “inactive” throughout.

Consider `O=C(O)CCNc1cc(N2CCc3ccccc3CC2)nc(-c2ccccn2)n1`, for which the Potency result in the assay on MKL-1, with C33A, in the assay on CASKI, with Es-2, in the assay on HeLa and in the assay with Hek293T was “inactive” each time. For the same compound, the Potency result in the assay with JEG-3, in the assay with OV90, with PA-1, in the assay on SKOV3, in the assay on Tov-21-G and with Tov112D was “inactive” each time. In the assay with UISO, the Potency was 14.8 µM (active).

Take `COc1ccnc(CS(=O)c2nc3ccc(OC(F)F)cc3[nH]2)c1OC` (stereo not drawn): the Potency entry in the assay with MKL-1, in the assay with NIH3T3, with UISO, in the assay on WaGa, with C33A and with CAOV3 was “inactive” throughout. Besides, the Potency entry with CASKI, with Es-2, in the assay with HeLa, in the assay with Hek293T, in the assay with JEG-3 and with PA-1 was “inactive” each time. The Potency result with SKOV3, in the assay with Tov-21-G, in the assay on Tov112D and with astro was “inactive” in each case. Moreover, the activity, negative = cell killing in assay [1] (setting [2]) was -25.5%; in assay [1] (setting [4]) it was -22.5%; in [1] (setting [3]), -15.1%.

With `O=C1NC(=O)C(c2cnc3ccccn23)=C1c1cn2c3c(cccc13)CN(C(=O)N1CCOCC1)CC2`, the Potency entry with MKL-1, in the assay with MKL-2, in the assay on C33A, in the assay on Es-2, in the assay with HeLa and in the assay with Hek293T was “inactive” throughout. In addition, the Potency result in the assay with JEG-3, in the assay on PA-1 and in the assay on Tov112D was “inactive” each time. Also, the Potency in the assay with CASKI was 3.16 µM (active); in the assay with SKOV3 it was 1.41 µM (active).

On to `CN(C)c1ccc(-c2nc3ncc(Cl)c(N4CCN(CC(=O)Nc5nccs5)CC4)c3[nH]2)cc1`, for which the Potency entry in the assay with MKL-1, in the assay on UISO, in the assay on WaGa, in the assay on C33A, with CASKI and in the assay with Es-2 was “inactive” throughout. Besides, the Potency result in the assay with Hek293T, with JEG-3 and in the assay on OV90 was “inactive” throughout.

On to `Clc1ccc(COC(Cn2ccnc2)c2ccc(Cl)cc2Cl)c(Cl)c1` (stereo not drawn), for which the Potency entry with MKL-1, with MKL-2 and in the assay on astro was “inactive” each time. Besides, the activity, negative = cell killing in [1] (at 20 µM (top of the series), tumour line C) was -15.2%. The Potency is 5.62 µM (active) in assay [1] (tumour line A) and 14.1 µM (active) in [1] (tumour line D).

In the case of `OC(c1cc(C(F)(F)F)nc2c(C(F)(F)F)cccc12)C1CCCCN1` (stereo not drawn), the Potency result in the assay with MKL-1, in the assay on UISO and in the assay on WaGa was “inactive” in each case.

For the compound `C=C1c2cccc(O)c2C(O)=C2C(=O)[C@@]3(O)C(O)=C(C(N)=O)C(=O)[C@@H](N(C)C)[C@@H]3[C@@H](O)[C@H]12`, the Potency entry with MKL-1, in the assay on UISO and in the assay on WaGa was “inactive” throughout.

For the compound `NC(=O)c1noc([C@H](CCCC2CCCCC2)CC(=O)NO)n1`, the figures for the Potency in the assay with MKL-1 and in the assay with UISO were 16.6 µM (active) and 14.8 µM (active), respectively. The Potency entry with C33A, with CASKI, with Es-2, with HeLa, with Hek293T and in the assay with JEG-3 was “inactive” each time. The Potency entry in the assay with OV90, in the assay on Tov-21-G and in the assay on Tov112D was “inactive” throughout.
